Laboratory results taken from the supplement of paper PMC10849652.
The full data set covers some 8,800 targets. This sample favours those with a hit. About 0.5% of all pairs of compound and target were hits.

Columns and labels:
Experiment in all cases: log2 fold change, soluble protein after heating vs DMSO (PISA); higher = thermal stabilisation; K562 lysate, 10 uM; active = over 0.2 and 3.5 SD of the protein, either way, in both replicates (recomputed)
[1] = compound: CCCS(=O)(=O)Nc1ccc(F)c(C(=O)c2c[nH]c3ncc(-c4ccc(Cl)cc4)cc23)c1F [vemurafenib]
Outline: (§1)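 Soluble protein was defined as the supernatant remaining after 21,000xg for 90 min, following pooling of heated aliquots and adjustment to 0.5% NP-40 at 4°C. Before that, crude K562 extract at 1 mg/mL protein in PBS pH 7.4 with 1 mM MgCl2 was treated with 10 μM compound for 30 min and heated for 3 min across 48°C-58°C. Quantification used TMTpro 16plex LC-MS/MS with channel sums equalised, and values are log-two fold changes in thermal stability relative to solvent controls from duplicates.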

[2] = compound: CCCS(=O)(=O)Nc1ccc(F)c(C(=O)c2c[nH]c3ncc(Cl)cc23)c1F
Outline: as §1

[3] = compound: CC[C@@H]1C(=O)N(C)c2cnc(Nc3ccc(C(=O)NC4CCN(C)CC4)cc3OC)nc2N1C1CCCC1
Outline: as §1

[4] = compound: CC[C@@H]1C(=O)N(C)c2cnc(Nc3ccc(C(=O)N[C@H]4CC[C@H](N5CCN(CC6CC6)CC5)CC4)cc3OC)nc2N1C(C)C [volasertib]
Outline: as §1

[5] = compound: CNC(=O)c1ccc(Nc2ncc(C(F)(F)F)c(NCc3nccnc3N(C)S(C)(=O)=O)n2)cc1 [defactinib]
Outline: as §1

[6] = compound: COC(=O)N[C@@H](C)CNc1nccc(-c2cn(C(C)C)nc2-c2cc(Cl)cc(NS(C)(=O)=O)c2F)n1 [encorafenib]
Outline: as §1

[7] = compound: COC(=O)[C@H](CCSC)NC(=O)C1=C(C=C(C=C1)NC[C@H](CS)N)C2=CC=CC=C2
Outline: as §1

[8] = compound: COc1cc(Nc2ncc3c(n2)-c2ccc(Cl)cc2C(c2c(F)cccc2OC)=NC3)ccc1C(=O)O [alisertib]
Outline: as §1

[9] = compound: COc1cc2nc(-c3cc(F)ccc3O)nc(N[C@@H]3CNC[C@H]3C(C)(C)O)c2cc1OC
Outline: as §1

[10] = compound: COc1cc2ncnc(Nc3ccc(F)c(Cl)c3)c2cc1OCCCN1CCOCC1 [gefitinib]
Outline: as §1

[11] = compound: CCn1c(C(=O)N(C2CC2)C2CC2)cc2c3c(ncn3C)c(Nc3cc(C)n(C)n3)nc21
Outline: as §1

[12] = compound: CN1CCN(CCOc2cc(OC3CCOCC3)c3c(Nc4c(Cl)ccc5c4OCO5)ncnc3c2)CC1 [saracatinib]
Outline: as §1

[13] = compound: CN1CCc2c(c3ccccc3n2Cc2ccc(C(=O)NO)cc2)C1 [Tubastatin A]
Outline: as §1

[14] = compound: CNC(=O)C1=CC=CC=C1NC2=NC(=NC=C2Cl)NC3=C(C=C(C=C3)N4CCOCC4)OC
Outline: as §1

[15] = compound: CNc1nc(-c2ccc3c(N)n[nH]c3c2)cc(N2C[C@@H](C(=O)NC3CCCCC3)CC[C@H]2C)n1
Outline: as §1

[16] = compound: CCN(CCCOc1ccc2c(Nc3cc(CC(=O)Nc4cccc(F)c4)[nH]n3)ncnc2c1)CCOP(=O)(O)O [barasertib]
Outline: as §1

[17] = compound: CCn1cc(-c2ccnc3[nH]c(-c4cccc(CN(C)C)c4)cc23)c(-c2ccc(NC(=O)N(C)C)cc2)n1
Outline: as §1

[18] = compound: CN1CCC(CNc2ccc3ncc(-c4cccc(OC(F)(F)F)c4)n3n2)CC1
Outline: as §1

[19] = compound: CN1CCN(c2nc(C3=C(c4c[nH]c5ccccc45)C(=O)NC3=O)c3ccccc3n2)CC1 [sotrastaurin]
Outline: as §1

[20] = compound: CN1CC[C@H](c2c(O)cc(O)c3c(=O)cc(-c4ccccc4Cl)oc23)[C@H](O)C1 [alvocidib]
Outline: as §1

Measured: log2 fold change

TEC (UniProt P42680)
inactive: [1] -0.081 | [2] -0.119 | [3] -0.054 | [4] 0.14 | [5] 0.07 | [6] -0.044 | [7] -0.036 | [8] -0.086 | [9] -0.028 | [10] -0.027

UBR4 isoform 4 (UniProt Q5T4S7)
inactive: [1] 0.02 | [2] -0.1 | [3] -0.096 | [4] -0.104 | [11] 0.077 | [12] 0.061 | [13] -0.337 | [14] -0.16 | [5] -0.032 | [15] 0.144 | [6] -0.028 | [7] 0.062 | [9] 0.064

TUBB4A (UniProt M0QYM7)
inactive: [1] 0.019 | [2] -0.099 | [16] 0.315 | [3] -0.193 | [4] -0.069 | [11] -0.053 | [17] -0.772 | [18] 0.448 | [19] 0.111 | [20] -0.158 | [13] -0.007 | [14] -0.109 | [5] -0.115 | [6] 0.009 | [7] 0.053 | [8] -0.025 | [9] 0.042 | [10] -0.076

TRIM3 (UniProt O75382)
inactive: [1] 0.13 | [2] -0.085 | [3] -0.029 | [4] 0.09 | [14] 0.06 | [5] -0.095 | [6] 0.034 | [7] 0.041 | [9] 0.069

TMEM161B (UniProt Q8NDZ6)
Sequence of UniProt Q8NDZ6 (Q8NDZ6 whole entry, looked up): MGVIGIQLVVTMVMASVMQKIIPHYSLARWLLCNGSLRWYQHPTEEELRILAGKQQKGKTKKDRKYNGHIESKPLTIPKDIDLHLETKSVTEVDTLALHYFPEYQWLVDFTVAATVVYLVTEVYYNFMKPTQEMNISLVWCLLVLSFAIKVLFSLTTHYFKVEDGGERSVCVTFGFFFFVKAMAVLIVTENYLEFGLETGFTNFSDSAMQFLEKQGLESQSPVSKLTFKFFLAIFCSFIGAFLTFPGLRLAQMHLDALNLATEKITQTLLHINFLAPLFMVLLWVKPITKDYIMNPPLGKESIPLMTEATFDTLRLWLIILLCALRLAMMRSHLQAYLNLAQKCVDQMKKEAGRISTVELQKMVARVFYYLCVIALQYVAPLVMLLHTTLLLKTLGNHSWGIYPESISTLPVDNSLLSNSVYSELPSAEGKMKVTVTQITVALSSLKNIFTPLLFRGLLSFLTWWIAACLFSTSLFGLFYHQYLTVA
inactive: [1] -0.112 | [2] -0.076 | [16] 0.076 | [3] -0.073 | [4] -0.055 | [11] -0.028 | [17] 0.055 | [18] -0.104 | [19] 0.009 | [20] -0.03 | [13] 0.035 | [14] -0.022 | [5] 0.067 | [6] 0.047 | [7] 0 | [8] -0.222 | [9] 0.033 | [10] -0.008

TUBGCP5 (UniProt Q96RT8)
inactive: [1] -0.023 | [2] -0.351 | [16] -0.057 | [3] -0.204 | [4] 0 | [11] 0.004 | [17] -0.06 | [18] 0.088 | [12] -0.075 | [19] 0.033 | [20] -0.069 | [13] -0.128 | [5] -0.159 | [15] -0.055 | [6] 0.179 | [7] 0.145 | [8] -0.023 | [9] 0.025 | [10] -0.007

UBXN2B (UniProt Q14CS0)
inactive: [1] 0.148 | [2] 0.049 | [16] 0.147 | [3] 0.065 | [4] -0.066 | [11] -0.035 | [17] -0.142 | [18] 0.074 | [12] -0.068 | [20] -0.123 | [13] -0.001 | [14] -0.046 | [5] 0.07 | [15] -0.018 | [6] -0.037 | [7] 0.069 | [8] 0.174 | [9] -0.114 | [10] 0.008

UBL5 (UniProt Q9BZL1)
Sequence of UniProt Q9BZL1 (Q9BZL1 whole entry, looked up): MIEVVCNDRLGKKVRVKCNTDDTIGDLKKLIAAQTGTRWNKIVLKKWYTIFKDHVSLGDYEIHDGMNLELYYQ
inactive: [1] 0.014 | [16] 0.036 | [3] -0.015 | [11] -0.028 | [17] -0.126 | [18] 0.097 | [12] -0.007 | [19] -0.186 | [20] -0.117 | [13] 0.023 | [14] -0.048 | [5] 0.041 | [15] -0.045 | [6] -0.012 | [7] -0.06 | [8] 0.039 | [10] -0.141

TMEM167B (UniProt Q9NRX6)
Sequence of UniProt Q9NRX6 (Q9NRX6 whole entry, looked up): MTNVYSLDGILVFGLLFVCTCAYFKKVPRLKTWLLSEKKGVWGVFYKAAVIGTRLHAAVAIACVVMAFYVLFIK
inactive: [1] 0.058 | [2] -0.057 | [16] -0.009 | [3] 0.053 | [4] 0.038 | [11] -0.028 | [18] 0.086 | [19] 0.056 | [20] -0.167 | [13] -0.028 | [14] 0.06 | [5] 0.015 | [6] 0.026 | [7] -0.022 | [8] 0.012 | [9] 0.032 | [10] 0.032
active: [17] -0.472

TK1 (UniProt K7ERV3)
inactive: [1] -0.001 | [16] 0.072 | [3] -0.105 | [11] 0.049 | [17] -0.102 | [18] 0.068 | [12] 0.089 | [19] -0.147 | [20] -0.028 | [13] 0.118 | [14] -0.002 | [5] -0.024 | [15] 0.121 | [6] -0.199 | [7] 0.006 | [8] -0.283 | [10] 0.214

TMEM14C (UniProt Q9P0S9)
Sequence of UniProt Q9P0S9 (Q9P0S9 whole entry, looked up): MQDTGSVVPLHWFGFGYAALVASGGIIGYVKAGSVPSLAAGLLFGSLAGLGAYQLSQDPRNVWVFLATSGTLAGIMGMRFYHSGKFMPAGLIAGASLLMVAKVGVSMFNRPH
inactive: [1] 0.027 | [2] 0.087 | [16] -0.038 | [3] 0.129 | [4] 0.045 | [11] -0.053 | [12] -0.088 | [19] 0.06 | [14] 0.033 | [5] 0.205 | [15] 0.011 | [6] 0.004 | [7] 0.022 | [8] -0.011 | [9] -0.168 | [10] 0.003
active: [13] -0.463

TTK (UniProt P33981)
Sequence of UniProt P33981 (P33981 whole entry, looked up): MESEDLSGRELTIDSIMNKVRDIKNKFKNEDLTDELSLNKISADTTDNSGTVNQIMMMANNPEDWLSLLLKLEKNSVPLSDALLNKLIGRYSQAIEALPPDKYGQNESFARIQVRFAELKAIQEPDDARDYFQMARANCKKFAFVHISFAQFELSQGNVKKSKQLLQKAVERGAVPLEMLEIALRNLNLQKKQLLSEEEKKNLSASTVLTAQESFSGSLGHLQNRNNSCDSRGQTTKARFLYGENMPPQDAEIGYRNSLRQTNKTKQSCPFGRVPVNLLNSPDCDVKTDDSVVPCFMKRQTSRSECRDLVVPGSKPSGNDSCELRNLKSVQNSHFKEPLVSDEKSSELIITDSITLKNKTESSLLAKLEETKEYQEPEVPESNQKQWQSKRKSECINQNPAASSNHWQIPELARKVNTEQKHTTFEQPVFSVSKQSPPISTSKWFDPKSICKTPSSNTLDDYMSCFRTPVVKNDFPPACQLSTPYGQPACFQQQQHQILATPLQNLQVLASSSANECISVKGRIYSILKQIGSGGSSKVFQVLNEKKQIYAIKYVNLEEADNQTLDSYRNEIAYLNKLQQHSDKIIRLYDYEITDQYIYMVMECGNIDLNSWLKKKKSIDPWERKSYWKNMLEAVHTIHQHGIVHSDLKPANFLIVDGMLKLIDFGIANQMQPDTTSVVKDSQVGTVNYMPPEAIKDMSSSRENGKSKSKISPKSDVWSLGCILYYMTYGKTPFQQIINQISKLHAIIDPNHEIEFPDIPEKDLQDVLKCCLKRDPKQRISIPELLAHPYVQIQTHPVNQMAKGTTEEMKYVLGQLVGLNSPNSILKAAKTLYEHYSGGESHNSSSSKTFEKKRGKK
active: [14] 0.616 | [5] 0.434
inactive: [1] -0.009 | [2] 0.02 | [16] 0.06 | [3] 0.089 | [4] -0.026 | [11] -0.048 | [17] -0.018 | [18] 0.01 | [12] -0.037 | [19] 0.072 | [20] -0.004 | [13] -0.141 | [15] 0.101 | [6] 0.004 | [7] -0.02 | [8] 0.078 | [9] 0.103 | [10] -0.102

TXNIP (UniProt Q9H3M7)
Sequence of UniProt Q9H3M7 (Q9H3M7 whole entry, looked up): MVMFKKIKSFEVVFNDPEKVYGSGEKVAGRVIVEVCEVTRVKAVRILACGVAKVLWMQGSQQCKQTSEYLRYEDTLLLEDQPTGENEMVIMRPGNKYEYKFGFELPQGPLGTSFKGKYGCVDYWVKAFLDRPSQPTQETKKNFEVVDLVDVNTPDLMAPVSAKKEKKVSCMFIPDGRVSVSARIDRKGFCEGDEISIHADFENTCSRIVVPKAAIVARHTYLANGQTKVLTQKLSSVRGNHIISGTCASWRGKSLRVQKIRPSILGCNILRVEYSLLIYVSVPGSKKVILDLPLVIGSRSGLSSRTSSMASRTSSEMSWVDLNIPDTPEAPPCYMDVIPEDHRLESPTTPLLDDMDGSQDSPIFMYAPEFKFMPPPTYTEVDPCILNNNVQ
inactive: [1] 0.008 | [16] -0.005 | [3] -0.006 | [11] 0.016 | [17] 0.209 | [18] -0.11 | [12] -0.07 | [19] 0.016 | [20] 0.017 | [13] -0.021 | [14] 0.037 | [5] 0.042 | [15] 0.046 | [6] 0.011 | [7] 0.067 | [8] -0.015 | [10] -0.004

TMC1 (UniProt Q8TDI8)
Sequence of UniProt Q8TDI8 (Q8TDI8 whole entry, looked up): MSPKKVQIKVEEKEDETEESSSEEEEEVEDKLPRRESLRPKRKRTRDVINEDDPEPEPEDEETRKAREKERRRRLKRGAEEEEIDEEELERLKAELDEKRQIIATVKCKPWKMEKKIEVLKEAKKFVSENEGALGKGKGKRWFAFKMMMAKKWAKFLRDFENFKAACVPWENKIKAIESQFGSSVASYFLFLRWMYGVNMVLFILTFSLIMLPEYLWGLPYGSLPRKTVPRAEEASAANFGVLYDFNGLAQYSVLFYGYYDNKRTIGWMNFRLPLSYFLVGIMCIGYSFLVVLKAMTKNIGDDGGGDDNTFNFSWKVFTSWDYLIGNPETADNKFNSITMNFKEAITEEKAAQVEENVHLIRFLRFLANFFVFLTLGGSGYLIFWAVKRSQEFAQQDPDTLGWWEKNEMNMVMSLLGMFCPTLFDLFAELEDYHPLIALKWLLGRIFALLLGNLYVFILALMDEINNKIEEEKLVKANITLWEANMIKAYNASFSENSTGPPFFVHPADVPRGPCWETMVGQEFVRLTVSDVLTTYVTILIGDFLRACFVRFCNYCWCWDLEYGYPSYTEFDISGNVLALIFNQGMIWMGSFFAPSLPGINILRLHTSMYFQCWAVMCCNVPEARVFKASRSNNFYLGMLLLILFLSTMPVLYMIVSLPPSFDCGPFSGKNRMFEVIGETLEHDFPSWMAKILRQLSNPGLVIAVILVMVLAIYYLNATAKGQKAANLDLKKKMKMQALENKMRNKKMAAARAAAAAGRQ
inactive: [1] 0.089 | [2] -0.02 | [3] -0.164 | [4] -0.021 | [11] -0.059 | [19] 0.141 | [13] -0.088 | [14] -0.028 | [5] -0.002 | [6] 0.03 | [7] 0.054 | [8] 0.216 | [9] 0.021 | [10] 0.215

TNKS (UniProt O95271)
Sequence of UniProt O95271 (O95271 whole entry, looked up): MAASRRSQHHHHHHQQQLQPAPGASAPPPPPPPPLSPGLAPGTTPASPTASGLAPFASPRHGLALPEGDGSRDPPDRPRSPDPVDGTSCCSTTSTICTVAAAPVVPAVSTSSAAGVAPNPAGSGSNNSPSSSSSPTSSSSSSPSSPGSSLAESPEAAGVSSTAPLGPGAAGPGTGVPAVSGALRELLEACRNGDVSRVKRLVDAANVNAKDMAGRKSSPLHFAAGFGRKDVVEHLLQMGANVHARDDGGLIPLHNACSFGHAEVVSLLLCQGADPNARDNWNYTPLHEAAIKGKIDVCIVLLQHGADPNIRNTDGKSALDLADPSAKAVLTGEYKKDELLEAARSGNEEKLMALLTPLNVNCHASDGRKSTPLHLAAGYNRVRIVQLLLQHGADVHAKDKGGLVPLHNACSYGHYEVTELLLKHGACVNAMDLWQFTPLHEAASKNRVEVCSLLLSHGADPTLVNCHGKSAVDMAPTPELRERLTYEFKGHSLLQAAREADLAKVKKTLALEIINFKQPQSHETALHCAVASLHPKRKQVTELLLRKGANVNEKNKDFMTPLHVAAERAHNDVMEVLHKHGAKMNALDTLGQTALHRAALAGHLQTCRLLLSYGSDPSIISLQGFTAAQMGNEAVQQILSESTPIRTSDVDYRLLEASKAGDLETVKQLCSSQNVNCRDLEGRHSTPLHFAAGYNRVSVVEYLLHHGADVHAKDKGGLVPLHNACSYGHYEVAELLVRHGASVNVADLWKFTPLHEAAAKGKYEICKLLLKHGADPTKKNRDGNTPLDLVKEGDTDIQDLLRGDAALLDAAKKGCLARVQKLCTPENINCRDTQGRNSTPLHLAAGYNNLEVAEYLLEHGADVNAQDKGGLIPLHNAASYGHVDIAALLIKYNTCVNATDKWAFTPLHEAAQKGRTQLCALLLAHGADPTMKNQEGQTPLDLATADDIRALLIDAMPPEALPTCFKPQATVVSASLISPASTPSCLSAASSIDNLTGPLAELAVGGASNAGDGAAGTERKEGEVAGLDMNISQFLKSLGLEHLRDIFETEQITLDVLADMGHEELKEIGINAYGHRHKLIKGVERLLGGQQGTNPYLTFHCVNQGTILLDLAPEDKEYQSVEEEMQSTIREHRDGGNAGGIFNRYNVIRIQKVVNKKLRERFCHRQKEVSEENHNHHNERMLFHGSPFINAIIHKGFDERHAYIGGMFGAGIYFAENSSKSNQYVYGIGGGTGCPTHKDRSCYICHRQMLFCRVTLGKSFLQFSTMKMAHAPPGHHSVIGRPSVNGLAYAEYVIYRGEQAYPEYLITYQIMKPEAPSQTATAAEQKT
inactive: [1] -0.035 | [2] 0.124 | [3] 0.055 | [4] -0.11 | [11] 0.027 | [17] 0.207 | [18] -0.092 | [12] -0.007 | [19] 0.021 | [20] -0.223 | [13] -0.087 | [14] 0.04 | [5] -0.013 | [15] -0.031 | [6] -0.078 | [7] 0.022 | [8] -0.002 | [9] -0.072 | [10] -0.069

TNIK isoform 4 (UniProt Q9UKE5)
inactive: [1] 0.002 | [2] -0.015 | [16] -0.034 | [3] 0.025 | [4] 0 | [11] 0.011 | [17] 0.071 | [18] 0.099 | [12] 0.071 | [19] 0.056 | [20] -0.015 | [13] -0.071 | [14] 0.085 | [5] 0.148 | [15] -0.04 | [6] -0.026 | [7] -0.097 | [8] -0.026 | [9] 0.247 | [10] -0.005

TBC1D20 isoform 3 (UniProt Q96BZ9)
Sequence of UniProt Q96BZ9 (Q96BZ9 whole entry, looked up): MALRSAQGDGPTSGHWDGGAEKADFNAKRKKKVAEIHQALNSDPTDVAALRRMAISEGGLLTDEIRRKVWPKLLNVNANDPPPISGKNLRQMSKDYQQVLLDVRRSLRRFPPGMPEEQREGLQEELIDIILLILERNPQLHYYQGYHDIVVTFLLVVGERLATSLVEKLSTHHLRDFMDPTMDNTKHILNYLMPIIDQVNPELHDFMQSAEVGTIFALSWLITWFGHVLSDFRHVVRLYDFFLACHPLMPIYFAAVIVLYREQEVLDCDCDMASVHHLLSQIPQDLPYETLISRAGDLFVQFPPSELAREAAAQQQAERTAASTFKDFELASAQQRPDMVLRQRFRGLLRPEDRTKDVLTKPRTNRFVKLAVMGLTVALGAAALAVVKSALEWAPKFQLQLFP
active: [16] 0.438
inactive: [1] -0.088 | [2] -0.069 | [3] 0.043 | [4] 0.008 | [11] 0.059 | [17] 0.046 | [18] -0.033 | [12] -0.038 | [19] -0.096 | [20] -0.011 | [13] -0.131 | [14] -0.017 | [5] 0.166 | [15] 0.109 | [6] 0.037 | [7] -0.047 | [9] -0.021

TPM3 isoform 3 (UniProt P06753)
Sequence of UniProt P06753 (P06753 whole entry, looked up): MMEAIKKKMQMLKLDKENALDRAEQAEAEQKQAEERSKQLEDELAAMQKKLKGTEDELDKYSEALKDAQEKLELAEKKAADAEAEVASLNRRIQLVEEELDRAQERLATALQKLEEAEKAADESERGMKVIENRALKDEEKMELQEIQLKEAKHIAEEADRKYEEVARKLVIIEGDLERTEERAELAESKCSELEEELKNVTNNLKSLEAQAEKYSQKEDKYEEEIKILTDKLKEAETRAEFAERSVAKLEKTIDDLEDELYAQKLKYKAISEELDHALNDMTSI
inactive: [1] -0.082 | [2] 0.011 | [3] -0.187 | [4] 0.036 | [11] 0.029 | [17] -0.493 | [18] 0.184 | [12] 0.009 | [19] 0.028 | [20] -0.202 | [13] -0.049 | [14] 0.028 | [5] 0.074 | [15] -0.137 | [6] -0.014 | [7] -0.039 | [9] -0.001

TTC37 (UniProt Q6PGP7)
inactive: [1] 0.053 | [2] -0.068 | [16] 0.018 | [4] 0.011 | [11] 0.045 | [12] 0.013 | [19] -0.019 | [13] 0.072 | [14] -0.13 | [5] -0.061 | [15] 0.185 | [8] 0.032 | [9] 0.043 | [10] 0.081
